The text below walks through data of PubChem BioAssay (NCI).

Molecules are shown by their SMILES. The panel holds about 83,000 compounds, 20% with a hit somewhere; the sample as a whole holds those more often.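 Plates (96-well) were seeded with cells, treated with compound at one concentration, and incubated for 48 hours before percent growth was determined.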 Values without a mark were called inactive. The source made the active and inactive calls. Rule for the calls: active = growth percent below 10; inactive = the rest.

The subject of this experiment is HL-60(TB) leukemia. The experiment is described as follows: NCI-60 one-dose screen, 48 h (100 = growth as untreated, 0 = no growth, -100 = all killed). The following applies: 10 µM unless noted.
With `O=C(c1ccccc1)[C@@H](c1ccccc1)[C@]1(O)C(=O)Nc2ccccc21`, the growth was 107%.
As to `NCc1cn2cc(Cl)sc2n1`, the growth is 129%.
As to `CN(C)S(=O)(=O)c1ccc(S(=O)(=O)Nc2cccc(Cl)c2N2CCCCC2)cc1`, the growth was 76.7%.
To `NCCCNc1nc2ccccc2c2c(=O)c3cc(F)cc(Cl)c3sc12` belongs 75.5%; to `COc1ccc2[nH]cc(-c3nc(-c4c[nH]c5c(Cl)nccc45)cs3)c2c1`, 36%.
To `C#Cc1cccc(Nc2nc(Cl)nc3cc(NC(=O)CCl)ccc23)c1` belongs -45.8% (active).
To `CN(C)c1ccc(/C=C(\C#N)c2nc3ccccc3c(=O)[nH]2)cc1` belongs 108%; to `Cc1c2cnccc2c(C)c2c1c1cc(C#N)ccc1n2C`, -48.8% (active).
In the case of `C[N+]1(CCc2ccccc2)CCC(CCC2CC[N+](C)(CCc3ccccc3)CC2)CC1` (stereo not given), the growth was 105%.
To `CCCc1c(OC(=O)c2ccccc2)nc2[nH]c(=O)sc2c1C` belongs 98%.
For `Cn1nc(C(F)(F)F)cc1-c1cc(Cl)c(OCc2ccc(Cl)cc2)c(-c2ccc(Cl)c(C(F)(F)F)c2)c1O`, the growth is -24.3% (active).
Under `O=C1CCC(N2C(=O)c3cccc(NCCCC4CCN(CCNC(=O)c5cc6c(o5)C(=O)c5ccccc5C6=O)CC4)c3C2=O)C(=O)N1` (stereo not given) stands 6.69% (active).
Under `C=CC(CC(c1ccccc1)(c1ccccc1)c1ccccc1)N(CC)CC` (stereo not given) stands 71.5%; under `C=C(C)[C@@H]1CC[C@]2(C(=O)N[C@@H](Cc3ccccc3)C(=O)OC)CC[C@]3(C)[C@H](CC[C@@H]4[C@@]5(C)CCC(=O)C(C)(C)[C@@H]5CC[C@]43C)[C@@H]12`, 56%; under `CCOc1nc(-c2ccccc2)cc2c(O)c(C(=O)NCCCO)[nH]c(=O)c12`, 177%.
To `O=C(c1ccc(O)cc1)c1ccc(O)cc1` belongs 117%; to `FC(F)(F)c1cccc([Si](F)(c2cccc(C(F)(F)F)c2)c2cccc(C(F)(F)F)c2)c1`, 80.5%; to `O=C(CCl)N1CCN(C/C=C/c2ccccc2)CC1`, 102%.
Turning to `COc1ccc(NC(=S)NNc2ccc(-c3ccc(OC)c(OC)c3)nn2)cc1`, the growth was 98.9%.
To `COc1ccc2c(c1)C(C)Cc1c(ncnc1-n1cnc3cc(C)ccc31)N2C` (stereo not given) belongs -25.8% (active); to `CC[n+]1c(/C=C/C=C2\N(C)c3ccccc3C2(C)C)sc2ccccc21`, -30.3% (active).
As for `Nc1ncc(-c2ccc3ncnc(N4CCc5cc(F)c(Cl)cc54)c3c2)cc1C=O`, the growth was 2.72% (active).
Under `O=C1NC(=O)c2cc([N+](=O)[O-])cc3cccc1c23` stands 135%.
Under `Cc1cc(Nc2ccc(C(=O)N3CCCC3)cc2)nc(NCCCNc2ccnc3cc(Cl)ccc23)n1` stands 84.4%; under `O=C(CCCCCCN1CC(=O)N2[C@@H](c3ccc(Cl)cc3)c3[nH]c4ccccc4c3C[C@H]2C1=O)NO`, 46.8%.
Turning to `CCOC(=O)c1c(C)nc2c(c1N)CC(=O)N2Cc1ccc(OC)cc1`, the growth was 110%.
With `COc1cc(NC(C)CCCN)c2nc(C)ccc2c1OC` (stereo not given), the growth is -12.2% (active).
To `COc1ccc(C2CC(c3ccc(OC)cc3OC)=NN2c2ccc(S(N)(=O)=O)cc2)cc1` (stereo not given) belongs 61.2%; to `COc1ccc(OC)c(-c2ccc(-c3ccccc3N)c3[nH]c4ccccc4c23)c1`, 93.4%; to `COc1ccccc1N1CCN(CCn2c(=O)c3c(c4ccccc4n3C)n(C)c2=O)CC1`, 109%.
As to `Cc1ccc(NC(=S)NNC(=S)Nc2ccc(C)cc2)cc1`, the growth was 44.7%.
Take `CCCC[P+](c1ccccc1)(c1ccccc1)c1ccccc1`: the growth is 16.3%.
To `Nc1cc2c(cc1Cl)-c1ccc(Cl)cc1C2=O` belongs 75.7%; to `O=S(=O)(NCCCNc1nccc(-c2c(-c3ccc(F)cc3)nc3sccn23)n1)c1ccc(F)cc1`, 35.5%.
Under `CCN1CCN(Cc2ccc(Cc3ncc(F)c(-c4cc(F)c5nc(C)n(C(C)C)c5c4)n3)nc2)CC1` stands 27.3%; under `Cc1cn(-c2cccc(NC(=O)c3ccc(C)c(Nc4nccc(-c5cccnc5)n4)c3)c2)cn1`, 10.4%.
For the compound `O=C(N/N=C\c1cccc([N+](=O)[O-])c1)N/N=C/c1cccc([N+](=O)[O-])c1`, the growth was 107%.
Under `CC(=O)O[C@H]1CC[C@@]2(C)C(=CC[C@@H]3[C@@H]2CC[C@]2(C)C(c4cccnc4)=CC[C@@H]32)C1` stands 4.36% (active); under `COc1cc(Cn2ccc3c2-c2oncc2CC3)cc(OC)c1`, 16.6%.
To `Cn1c(=O)c2c(ncn2CCC(=O)Nc2ccc(F)cc2)n(C)c1=O` belongs 94.1%.
